# Source: PubChem BioAssay (NCI)
# Where “and” joins values, the source holds several entries; their conditions need not be identical. Equal values may be shown once. Compounds without any hit were thinned out: in the full panel of roughly 83,000, 20% have a hit.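 Method: cells in 96-well plates; compound added at one concentration; 48 h incubation; percent growth measured; values under 10 scored active.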 Calls of active or inactive are those of the source. Where a SMILES comes first, the peptide text is derived from it. [ ]: non-standard residue; d: D form. ξ: configuration not given here. ξV = CC(C)C(N)C(=O)O
# What was measured:
# Assay in all cases: NCI-60 one-dose screen, 48 h (100 = growth as untreated, 0 = no growth, -100 = all killed)
# SR leukemia = details: 10 µM unless noted
# RPMI-8226 leukemia = tested on: RPMI-8226 leukemia
# OVCAR-8 ovarian = tested on: OVCAR-8 ovarian
# OVCAR-5 ovarian = tested on: OVCAR-5 ovarian
# OVCAR-4 ovarian = tested on: OVCAR-4 ovarian
# SK-OV-3 ovarian = tested on: SK-OV-3 ovarian
# IGROV1 ovarian = tested on: IGROV1 ovarian
# OVCAR-3 ovarian = tested on: OVCAR-3 ovarian
# HS 578T breast = tested on: HS 578T breast
# NCI/ADR-RES ovarian = tested on: NCI/ADR-RES ovarian
Compound,growth (SR leukemia),growth (RPMI-8226 leukemia; 10 µM),growth (RPMI-8226 leukemia; 100 µM),growth (OVCAR-8 ovarian; 10 µM),growth (OVCAR-8 ovarian; 100 µM),growth (OVCAR-5 ovarian; 10 µM),growth (OVCAR-5 ovarian; 100 µM),growth (OVCAR-4 ovarian; 10 µM),growth (OVCAR-4 ovarian; 100 µM),growth (SK-OV-3 ovarian; 10 µM),growth (SK-OV-3 ovarian; 100 µM),growth (IGROV1 ovarian; 10 µM),growth (IGROV1 ovarian; 100 µM),growth (OVCAR-3 ovarian; 10 µM),growth (OVCAR-3 ovarian; 100 µM),growth (HS 578T breast; 10 µM),growth (HS 578T breast; 100 µM),growth (NCI/ADR-RES ovarian; 10 µM),growth (NCI/ADR-RES ovarian; 100 µM)
O=c1ccn(C2CC(O)C(COC(c3ccccc3)(c3ccccc3)c3ccccc3)O2)c(=O)[nH]1 (centres undefined),33.2% [100 µM] (inactive),95.8% (inactive),40.2% (inactive),80.7% (inactive),44.9% (inactive),101% (inactive),73.7% (inactive),94.5% (inactive),38.5% (inactive),99.8% (inactive),94.9% (inactive),99.2% (inactive),58.1% (inactive),102% (inactive),47.8% (inactive),89.3% (inactive),55.7% (inactive),85% (inactive),44.3% (inactive)
OC(CN1CCCC2CCCCC21)c1cc2ccccc2c2ccccc12 (centres undefined),-36.1% (active),15.8% (inactive),,51.6% (inactive),,34.2% (inactive),,29.1% (inactive),,37.7% (inactive),,58.1% (inactive),,30.6% (inactive),,26.1% (inactive),,17.4% (inactive),
O=C(C(=Cc1ccccc1)C(=O)c1ccccc1)c1ccccc1,6.35% (active) and 108% (inactive),-2.63% (active) and 85.2% (inactive),,47.8% (inactive) and 87% (inactive),,91.7% (inactive) and 84.7% (inactive),,73.6% (inactive) and 84.7% (inactive),,99.5% (inactive) and 106% (inactive),,75.1% (inactive) and 117% (inactive),,66.3% (inactive) and 85.7% (inactive),,65.2% (inactive) and 94.3% (inactive),,54.3% (inactive) and 84.3% (inactive),
CC(C)C(NC(=O)CN)C(=O)O (centres undefined) (H-Gly-[ξV]-OH),57% (inactive),109% (inactive) and 107% (inactive),,101% (inactive) and 110% (inactive),,103% (inactive) and 99.9% (inactive),,105% (inactive) and 102% (inactive),,106% (inactive) and 101% (inactive),,109% (inactive) and 108% (inactive),,112% (inactive),,111% (inactive) and 91.9% (inactive),,105% (inactive) and 111% (inactive),
CC(=O)OCC(OC(C)=O)C(OC(C)=O)C(OC(C)=O)C(OC(C)=O)C(/C=N/Nc1ccccc1)=N/Nc1ccccc1 (centres undefined),2.05% (active),60.6% (inactive),,63.8% (inactive),,96.4% (inactive),,82.6% (inactive),,85.5% (inactive),,60.1% (inactive),,71.8% (inactive),,73% (inactive),,72.4% (inactive),
CCO/C=C1\SC(=S)N(c2cccc(O)c2)C1=O,85% (inactive),94.6% (inactive),,99.4% (inactive),,97.8% (inactive),,93.8% (inactive),,91.9% (inactive),,99.2% (inactive),,102% (inactive),,108% (inactive),,107% (inactive),
Cc1cc(O)c(C(C)C)cc1Cl,103% (inactive),110% (inactive),,104% (inactive),,105% (inactive),,109% (inactive),,101% (inactive),,112% (inactive),,103% (inactive),,99.5% (inactive),,112% (inactive),
Oc1ccc(N=Nc2ccccn2)c(O)c1,10.6% (inactive),21.2% (inactive),,18.5% (inactive),,53.8% (inactive),,29.8% (inactive),,25.5% (inactive),,19.9% (inactive),,32.7% (inactive),,65.1% (inactive),,14.7% (inactive),
Cc1cc(NS(=O)(=O)c2ccc(N=Nc3cc(N=Nc4ccc(S(=O)(=O)Nc5cc(C)nc(C)n5)cc4)c4c(NC(=O)C(Cl)Cl)cccc4c3OC(=O)C(Cl)Cl)cc2)nc(C)n1 (tested in a mixture with another compound),103% (inactive) and 69% (inactive),114% (inactive) and 101% (inactive),,94.8% (inactive) and 91.7% (inactive),,122% (inactive),,101% (inactive) and 94.3% (inactive),,103% (inactive) and 105% (inactive),,104% (inactive),,114% (inactive) and 93.3% (inactive),,111% (inactive) and 128% (inactive),,107% (inactive) and 104% (inactive),
CCCC1CCC(=C2C(=O)CCC2=O)O1 (centres undefined),96.5% (inactive) and 78.2% (inactive),119% (inactive) and 113% (inactive),,112% (inactive),,96.8% (inactive) and 97% (inactive),,98.2% (inactive),,104% (inactive) and 110% (inactive),,121% (inactive),,101% (inactive) and 94% (inactive),,109% (inactive) and 97.8% (inactive),,108% (inactive) and 106% (inactive),
CCCCCCCCCCCC[N+](C)(C)Cc1ccccc1,4.5% (active),-48.3% (active),,11.9% (inactive),,55.6% (inactive),,3.85% (active),,34.9% (inactive),,-49.2% (active),,-0.287% (active),,43.2% (inactive),,96.8% (inactive),
O=C(Nc1ccc(C(=O)O)c(O)c1)c1ccccc1,113% (inactive) and 122% (inactive),132% (inactive) and 105% (inactive),,97.7% (inactive) and 99.8% (inactive),,93.8% (inactive) and 100% (inactive),,108% (inactive) and 112% (inactive),,100% (inactive) and 108% (inactive),,100% (inactive) and 103% (inactive),,115% (inactive) and 125% (inactive),,130% (inactive) and 119% (inactive),,84.2% (inactive) and 100% (inactive),
OCC(O)C(O)C(O)C(/C=N/Nc1ccccc1)=N/Nc1ccccc1 (centres undefined),58.8% (inactive),92.2% (inactive),,92.6% (inactive),,82.3% (inactive),,93.1% (inactive),,99.5% (inactive),,83.4% (inactive),,90.4% (inactive),,79.7% (inactive),,79.8% (inactive),
CCCCCCCCCCCCSC(=NC)NC,-4.45% (active) and -23.7% (active),-6.03% (active) and 23.3% (inactive),,62.1% (inactive) and 82% (inactive),,57.5% (inactive) and 84.1% (inactive),,31.3% (inactive) and 71.2% (inactive),,51% (inactive) and 79.1% (inactive),,20.3% (inactive) and 66.7% (inactive),,36.8% (inactive) and 71.7% (inactive),,81.4% (inactive) and 93.2% (inactive),,47.4% (inactive) and 69.1% (inactive),
O=C1C=C(O)c2ccccc2C1=O.[Ag],103% (inactive),104% (inactive),,95.4% (inactive),,115% (inactive),,95.4% (inactive),,137% (inactive),,105% (inactive),,117% (inactive),,96.7% (inactive),,109% (inactive),
CC(=O)Nc1cc(C)ccc1C,98.8% (inactive),117% (inactive),,104% (inactive),,102% (inactive),,104% (inactive),,102% (inactive),,108% (inactive),,102% (inactive),,90.4% (inactive),,103% (inactive),
COC(=O)C1=COC(C)C2C[n+]3ccc4c([nH]c5ccccc54)c3CC12 (centres undefined),104% (inactive) and 99.4% (inactive),93.9% (inactive) and 95.8% (inactive),,107% (inactive) and 89.8% (inactive),,105% (inactive) and 94.7% (inactive),,100% (inactive) and 108% (inactive),,114% (inactive) and 83.8% (inactive),,103% (inactive) and 82.5% (inactive),,104% (inactive) and 97.4% (inactive),,111% (inactive) and 79.6% (inactive),,108% (inactive) and 102% (inactive),
Nc1ccc2cc3ccc(N)cc3nc2c1,106% (inactive) and 7.41% (active),77.5% (inactive) and 3.77% (active),,88% (inactive) and -2.44% (active),,84.9% (inactive) and 26.6% (inactive),,104% (inactive) and -5.13% (active),,78.5% (inactive) and 12.8% (inactive),,111% (inactive) and 19.1% (inactive),,122% (inactive) and 11.3% (inactive),,123% (inactive) and 23.6% (inactive),,89.1% (inactive) and 12.6% (inactive),
